Source: PubChem (National Center for Advancing Translational Sciences (NCATS))
SARS PLP yeast: inhibitors of SARS-CoV papain-like protease in yeast; S. cerevisiae expressing SARS-CoV PLpro, growth rescue; Potency, µM (titrated, usually from 32.9 µM), for inactives: at the highest dose activity, positive = growth rescue, most hits filed as activators; actives 0.19% (n = 330,000); calls by dose curve; also: potency is read from the fitted curve at half-maximal effect; 0% is about no effect; nearly all actives have a fitted effect of over 55% in size
Pf growth 96h: P. falciparum growth inhibition at 96 hour, primary screen for plastid delayed-death inhibitors; actives 6.9% (n = 320,000); P. falciparum luciferase reporter growth, 96 h; Potency, µM (doses to about 28.7 µM), for inactives: at the top dose activity change, negative = inhibition, usual class: inhibitors; AID 504834; also: potency is read from the fitted curve at half-maximal effect; % is scaled to controls: 0 for no effect and ±100 for the full control effect
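96 h incubation, 37 C, 5% CO2, of luciferase-reporter P. falciparum-infected RBCs (2% hematocrit, 0.05% parasitemia final) with test compounds; endpoint luminescence.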
Sm TGR inh: S. mansoni TGR enzyme inhibition | Q962Y6 | purified TGR, DTNB reduction, TNB absorbance 405 nm | Potency, µM (highest dose often 114 µM), for inactives: at the highest dose activity change, negative = inhibition, most hits filed as inhibitors | actives 3% (n = 360,000); also: potency is read from the fitted curve at half-maximal effect; % is scaled to controls: 0 for no effect and ±100 for the full control effect; nearly all actives have a fitted effect of over 60% in size
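TGR 20 nM + NADPH 100 uM (dispensed conc.), cpd preinc 15 min RT; start with NADPH (500 uM addition) then DTNB (15 mM addition). Kinetic TNB absorbance, 405 nm filter. Four-parameter Hill fit across titration.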
Pf growth 48h: inhibits P. falciparum growth in the first generation, 48 h; P. falciparum luciferase growth in erythrocytes, 48 h; Potency, µM (top dose mostly 28.7 µM), inactives show at the top dose activity change, negative = inhibition, hits mostly inhibitors; actives 5.9% (n = 310,000); AID 504832; also: potency is read from the fitted curve at half-maximal effect; % is scaled to controls: 0 for no effect and ±100 for the full control effect
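Luciferase-expressing parasites in RBCs, 2% Hct / 0.1% parasitemia final; RPMI 1640 + 0.5% Albumax; 37 C, 5% CO2, one generation; luminescence read-out, lower signal = inhibition.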
HCV inh: HCV inhibition; Huh7.5.1 HCVcc-Cre infection, luciferase reporter, 44 h; Potency, µM (highest dose often 41.8 µM), inactives show top-dose activity change, negative = inhibition, actives largely listed as inhibitors; actives 3.4% (n = 340,000); AID 651820; also: potency is read from the fitted curve at half-maximal effect; % is scaled to controls: 0 for no effect and ±100 for the full control effect
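Luciferase read-out (15 sec integration) after a 15 min room-temperature substrate step quantifies HCVcc-Cre infection. Cells, 1,000 per well, had compound added 4 h post-plating, then virus at ~0.5 moi, and were cultured 44 h.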
HCMV inh: inhibitors of human cytomegalovirus; AID 1259415; HFF cells, HCMV-luciferase reporter, 72 h; hits give low values; actives 4.5% (n = 410,000); activity change, negative = inhibition, % at 57.5 µM; in the data active = activity change below about -60%; inconclusive = no clear call, values can overlap the other calls; inactive = above about -39%; also: % is scaled to controls: 0 for no effect and ±100 for the full control effect
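Steps: HFFs plated, 16 h 37C; compounds added; HCMV-luciferase added to MOI 1 PFU/cell; 72 h 37C; OneGlo reagent, 5 min room temperature; luminescence read, normalized to controls.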
* = called active by the depositor; ? = inconclusive; nt = not tested or not shown; [ ] = dose if it differs, or a comment. Sampled rows, rich in hits. Any-hit rate of the full collection: about 15%. Unless noted, calls follow the shape of the dose curve; as a rule, active = well fitted curve in the direction sought with a large enough effect; inconclusive = small, poorly fitted or top-dose-only effect, or another doubt; inactive = no such curve, though single readings can be large; an effect the other way counts as inactive or inconclusive.

SMILES	SARS PLP yeast	Pf growth 96h	Sm TGR inh	Pf growth 48h	HCV inh	HCMV inh
Cc1nnc(NC(=O)c2nn(CC(C)C)c(=O)c3ccccc23)s1	-6%	?	-2%	-16%	13%	-20
COc1ccc(CNC(=O)CN2C(=O)NC(c3ccccc3)(c3ccccc3)C2=O)cc1OC	nt	nt	nt	nt	-25%	-17
O=C(O)c1cccc(NC2=C(Cl)C(=O)c3ccccc3C2=O)c1	-1%	-23%	1.6µM*	27%	?	-100*
Cc1cccc(C(=O)N/N=C/c2ccc[nH]2)c1	-1%	81%	3%	0%	?	-28
O=C(O)c1ccc(N2C(=O)/C(=C/c3ccc(-c4ccc([N+](=O)[O-])cc4)o3)C=C2c2ccccc2)cc1	0%	17%	45µM*	?	-30%	nt
CCOc1ccc(/C=C2\SC(=S)N(CCC(=O)O)C2=O)cc1	5%	-5%	28%	?	-21%	-64*
C=C(C)COc1ccc(-c2[nH]ncc2Oc2cccc(OC)c2)c(O)c1	-18%	8.3µM*	-5%	9.3µM*	?	?
Cc1nc2ccc(NS(=O)(=O)c3ccc(F)c(F)c3)cc2s1	3%[6.58 µM]	5%	-14%	12%	-11%	-18
O=C1CCCN1CCC1CCN(C2CC(=O)N(c3ccc(Cl)cc3)C2=O)CC1 (centres undefined)	nt	9%	18µM*	1%	23%	2
Cc1ccc(OCC(=O)c2cc(C)n(Cc3cccs3)c2C)c([N+](=O)[O-])n1	-1%	-5%	nt	-4%	?	-94*
CCN(CC)C(=O)CSc1nc2cc3c(cc2c(=O)n1Cc1ccc(C(=O)NCCc2ccc(OC)c(OC)c2)cc1)OCO3	nt	nt	7%	nt	nt	-83*
NC(=O)[C@H]1CC2(CC(c3cccc(NC(=O)CC(c4ccccc4)c4ccccc4)c3)=NO2)CN1C(=O)C(c1ccccc1)c1ccccc1 (some centres undefined)	4%	13µM*	-2%	10µM*	-15%	0
O=C(CSc1n[nH]c(-c2ccncc2)n1)Nc1ccc(F)cc1	-3%	-2%	6%	12%	13%	3
CCC(=O)N1CCC1(C)C(=O)Nc1ccc2c(c1)OCO2 (centres undefined)	nt	nt	nt	nt	nt	1
O=[N+]([O-])c1ccc2c(c1)C(=Nc1ccccc1)c1ccccc1-2	nt	nt	nt	nt	-21%	-92*
COc1cc2c(cc1OC)C1O[C@](c3ccsc3)(C2)Oc2c1c(=O)oc1ccc(F)cc21	5%[6.58 µM]	?	?	1.5µM*	nt	nt
CCOC(=O)COc1ccc(S(=O)(=O)NCc2ccco2)cc1	1%	14%	50µM*	8%	20%	-25
CCOC(=O)c1ccc(Oc2coc3cc(O)ccc3c2=O)cc1	-1%	2.9µM*	-1%	12%	-21%	4
COc1ccc(N2C(=O)CC(N3CCN(Cc4ccc5c(c4)OCO5)CC3)C2=O)cc1 (centres undefined)	1%	17%	18µM*	-27%	31%	?
CCOC(=O)c1cnc2ccc(OCC)cc2c1N(C)Cc1ccccc1	-46%	?	4%	?	11µM*	-16
COc1ccc(-n2c(=O)c3sc4ccccc4c3n(CC(=O)Nc3ccccc3F)c2=O)cc1	nt	nt	2%	nt	nt	0
O=C(NCCCN1CCCCCC1)c1ccc2c(Cl)c3c(nc2c1)CCCC3	0%	47%	?	?	0.63µM*	?
O=C([C@@H]1[C@@H](CO)[C@@H]2Cn3c(cccc3=O)[C@H]1N2Cc1cccc(Cl)c1)N1CCOCC1	nt	nt	nt	nt	nt	-7
COC(=O)[C@@]12CCCN1[C@H](c1ccc(-c3ccc(Cl)c(Cl)c3)cc1)[C@H]1C(=O)N(C)C(=O)[C@H]12	7%	?	?	?	?	-11
Cc1sc(NC(=O)CN(C(=O)c2ccccc2F)C2CCCC2)c(C(N)=O)c1C	-1%	-6%	-4%	?	-18%	?
SMILES	SARS PLP yeast	Pf growth 96h	Sm TGR inh	Pf growth 48h	HCV inh	HCMV inh
Cc1cccc(C(=O)NNC(=O)c2ccc3ccccc3c2)c1	nt	nt	nt	nt	17%	-10
C=CCc1cccc(CNc2cnc3ccccc3c2)c1O	-10%	-3%	-25%	?	7.9µM*	-33
O=C(CCS(=O)(=O)c1cccc2nonc12)NCc1ccc(Cl)cc1	2%	-2%	35µM*	-7%	13%	-19
COc1cccc(Nc2nc(C(N)c3ccccc3)cs2)n1 (centres undefined)	nt	nt	nt	nt	nt	27
COC(=O)C1=C(NC(=O)c2cccs2)CCS1	3%	9.3µM*	1%	?	nt	nt
Cc1oc(-c2ccccc2F)nc1CS(=O)(=O)CC(=O)NCCCN1CCN(C)CC1	5%	10µM*	-20%	-3%	1%	-24
COc1ccc(/C=C/C(=O)NC(=S)NNC(=O)c2cc(OC)c(OC)c(OC)c2)cc1OC	0%	?	5%	?	?	55
Cc1ccc(OCC(=O)c2cc(C)n(C3CC3)c2C)c([N+](=O)[O-])n1	?	?	-34%	13%	-5%	-64*
CN(c1ccccc1)c1ncnc2c1cnn2C	nt	nt	19%	nt	nt	-15
COc1ccc(NC(=O)CCNS(=O)(=O)c2ccccc2F)cc1S(N)(=O)=O	-2%	1%	4%	-15%	24%	1
CN(C)CCCNC(=O)/C(=C\C=C\c1ccccc1)NC(=O)c1ccc([N+](=O)[O-])cc1	1%	?	-14%	?	?	-18
NC(=O)CSc1nc2c(oc3ccccc32)c(=O)n1-c1ccccc1F	nt	nt	3%	nt	nt	-5
N[C@@H](CO)C(=O)NNCc1ccc(O)c(O)c1O	nt	-16%	nt	6%	nt	nt
Cc1cc(N2CCN(c3ccccc3)CC2)nc(-c2ccccc2)n1	-15%	?	4%	1%	?	-23
COC(=O)C(=N/Nc1ccccc1C(=O)OC)/C(C)=N/O	-20%	52%	1%	59%	?	?
CNC(=O)C1Cc2c(-c3ccccc3Oc3ccccc3)ccnc2O1 (centres undefined)	nt	nt	nt	nt	nt	-3
